Assay outcomes (PubChem BioAssay)
VDR inhibitor: Inhibitors of the vitamin D receptor (VDR): qHTS; Vitamin D3 receptor (Homo sapiens), P11473; VDR-SRC2-3 peptide fluorescence polarization, 2 h; Potency, µM, without a hit: max response, negative = inhibition, hits mostly inhibitors; actives 0.93% (n = 400,000); AID 504847, 2011; note: % is set by controls: 0 for no effect and ±100 for the full control effect
Target sequence (P11473 whole entry, looked up): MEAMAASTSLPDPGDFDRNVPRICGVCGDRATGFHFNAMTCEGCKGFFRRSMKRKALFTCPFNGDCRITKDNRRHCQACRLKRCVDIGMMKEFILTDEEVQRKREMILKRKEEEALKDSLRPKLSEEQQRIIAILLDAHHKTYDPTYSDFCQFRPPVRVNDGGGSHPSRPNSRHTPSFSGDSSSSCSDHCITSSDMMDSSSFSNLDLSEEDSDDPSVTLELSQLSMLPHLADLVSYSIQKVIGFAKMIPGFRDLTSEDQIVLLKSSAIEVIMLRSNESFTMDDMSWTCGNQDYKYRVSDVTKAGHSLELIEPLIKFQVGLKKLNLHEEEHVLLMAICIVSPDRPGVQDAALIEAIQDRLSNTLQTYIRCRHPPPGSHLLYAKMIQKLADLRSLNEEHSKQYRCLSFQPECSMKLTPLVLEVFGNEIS
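Compounds are added to VDR with labelled SRC2-3 coactivator peptide and held 2 h at room temperature. Inhibition of the VDR–peptide interaction is then read as a change in fluorescence polarization.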
JMJD2A Tudor inh: qHTS Assay for Inhibitors of JMJD2A-Tudor Domain; Lysine-specific demethylase 4A (Homo sapiens), O75164; AlphaScreen JMJD2A-Tudor / H3K4me3 peptide binding; Potency, µM (highest dose often 114 µM), without a hit: at the highest dose activity change, negative = inhibition, usual class: inhibitors; actives 4.4% (n = 390,000); note: % is set by controls: 0 for no effect and ±100 for the full control effect; nearly all actives have a fitted effect of over 50% in size
PLK1 PBD block: qHTS for Inhibitors of PLK1-PDB (polo-like kinase 1 - polo-box domain): Primary Screen; actives 2.8% (n = 360,000); Potency, µM, for the others: max response, negative = inhibition, usual class: inhibitors; Serine/threonine-protein kinase PLK1 (Homo sapiens), P53350; Plk1 PBD binding of FITC phosphopeptide, fluorescence polarization; note: series mostly up to about 57 µM; % is set by controls: 0 for no effect and ±100 for the full control effect; nearly all actives have a fitted effect of over 65% in size
BAZ2B inh: qHTS Assay for Inhibitors of BAZ2B | AlphaScreen BAZ2B-H3K14Ac peptide displacement | Potency, µM (top dose mostly 114 µM), for the others: at the top dose activity change, negative = inhibition, hits mostly inhibitors | Bromodomain adjacent to zinc finger domain protein 2B (Homo sapiens), Q9UIF8 | actives 4.4% (n = 360,000); note: % is set by controls: 0 for no effect and ±100 for the full control effect; nearly all actives have a fitted effect of over 60% in size
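BAZ2B 50 nM plus b-H3(5-23)K14Ac 50 nM, PBS pH 7.4/0.01% Tween-20, 30 min RT; compound added (max 110 uM), 30 min RT; streptavidin donor/Ni-chelate acceptor beads 10 ug/mL final, 20 min dark; AlphaScreen read.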
HP1b binding inh: HTS for Inhibitors of HP1-beta Chromodomain Interactions with Methylated Histone Tails | Chromobox protein homolog 1 (Homo sapiens), P83916 | AlphaScreen HP1-beta / biotin-H3K9me3 peptide binding | Potency, µM (series often up to 114 µM), for inactives: at the highest dose activity change, negative = inhibition, most hits filed as inhibitors | actives 0.56% (n = 390,000); note: nearly all actives have a fitted effect of over 70% in size
Target sequence (P83916 whole entry, looked up): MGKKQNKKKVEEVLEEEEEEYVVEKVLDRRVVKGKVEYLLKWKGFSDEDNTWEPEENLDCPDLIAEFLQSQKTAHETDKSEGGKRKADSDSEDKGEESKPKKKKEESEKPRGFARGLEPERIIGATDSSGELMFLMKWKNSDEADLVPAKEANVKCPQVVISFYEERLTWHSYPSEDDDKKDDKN
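AlphaScreen: HP1-beta (50 nM) preformed 30 min with biotin-H3(1-18)K9me3 peptide (50 nM) in PBS pH 7.4, 0.01% Tween-20. Compound added for 30 min at RT, then streptavidin donor/nickel chelate acceptor beads (10 ug/mL) for 30 min.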
G9a inh: qHTS Assay for Inhibitors of Histone Lysine Methyltransferase G9a; actives 8.8% (n = 350,000); Potency, µM (titrated, usually from 102 µM), without a hit: at the top dose activity, negative = inhibition, hits mostly inhibitors; G9a H3K9 monomethylation, AlphaScreen, 2 h; note: % is set by controls: 0 for no effect and ±100 for the full control effect; nearly all actives have a fitted effect of over 75% in size
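Signal arises when biotinylated H3K9 peptide, once monomethylated, bridges streptavidin donor and antibody-captured acceptor beads. Enzyme at 20 nM was preincubated 15 min with test compounds; peptide 500 nM and SAM 20 uM then reacted for 2 h.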
The depositor's hits bear a star; ? = inconclusive; nt = no result given; [ ] = remark or other dose. Compounds with a hit are over-represented: about 11% of the library has one in this group of screens. Calls come from the whole dose curve; as a rule, active = well fitted curve in the direction sought with a large enough effect; inconclusive = small, poorly fitted or top-dose-only effect, or another doubt; inactive = no such curve, though single readings can be large; an effect the other way counts as inactive or inconclusive. Potency is the fitted concentration of half-maximal effect.

SMILES | VDR inhibitor | JMJD2A Tudor inh | PLK1 PBD block | BAZ2B inh | HP1b binding inh | G9a inh
O=C1CN(C(=O)COc2ccccc2F)c2ccccc2N1 | -13.1% | -19.3% | -3.7% | 4.4% | 9.5% | 50.1µM*
O=C(CNCc1ccc(Cl)cc1)Nc1ccc2c(c1)OCCO2 | -22.6% | 17.8µM* | -10.1% | 56.2µM* | ? | 11.2µM*
Cc1cccc(CS(=O)(=O)Cc2ccc(C(=O)NC(C)c3ccccc3)o2)c1 (stereo not given) | -2.9% | -6.2% | -13.4% | -12.4% | 73.6% | 8.3%[59 µM]
COc1ccccc1-n1c(CCn2nc(C)c(Br)c2C)n[nH]c1=S | -15.5% | 7.08µM* | -6.0% | -4.3% | 3.7% | 1.12µM*
COc1cc(C(=O)NCC(=O)N2CCN(S(=O)(=O)c3cc(C)ccc3C)CC2)cc(OC)c1OC | -1.6% | 6.0% | 3.0% | -5.3% | 33.7% | 27.2%
Cc1cccc(NC(=O)CSc2nc(=O)n(Cc3ccncc3)c3c2CCC3)c1C | 5.1% | 1.9% | nt | -0.2% | 10.1% | 15.3%[59 µM]
Cc1ccc(S(=O)(=O)N2C(=O)CCC2C(=O)O/N=C(\N)c2ccc([N+](=O)[O-])cc2)cc1 (stereo not given) | -3.3% | -17.9% | -12.7% | -24.1% | 15.9% | -2.5%
CSc1cc(-c2ccc(Cl)cc2)c(C(=O)NC(C)C)s1 | -24.1% | ? | 2.99µM* | 7.2% | -6.8% | 26.9%
C/C(=N/NC(=O)c1cc2ccccc2cc1O)C1C(=O)c2ccccc2C1=O | -25.3% | 15.8µM* | 9.47µM* | ? | 22.4µM* | 39.8µM*
O=C(NCc1ccccc1)c1nc(S(=O)(=O)Cc2ccccc2)ncc1Cl | ? | -28.0% | ? | -14.7% | 11.8% | -3.1%[0.501 µM]
Cc1ccccc1C(=O)NCc1nnc(SCC(=O)N2CCN(c3ccccc3)CC2)n1C | -1.7% | 1.9% | -8.3% | -0.4% | 52.1% | 14.0%[59 µM]
NC(CCc1ccccc1)c1csc(Nc2nccc(C(F)(F)F)n2)n1 (stereo not given) | nt | nt | -4.3% | nt | nt | nt
O=C(O)Cc1ccc(NC(=O)c2ccc3c(c2)C(=O)N(Cc2ccco2)C3=O)cc1 | -18.5% | 35.5µM* | ? | -11.7% | -29.4% | ?
COc1ccc(-c2cn3c(n2)sc2cc(C(=O)Nc4ccc(F)cc4Cl)ccc23)cc1 | 0.2% | 0.7% | nt | -0.6% | 57.4% | 7.6%[59 µM]
O=S(=O)(NCCSc1nnnn1-c1ccccc1)c1ccc(F)cc1 | -2.7% | -5.2% | nt | -1.7% | 42.6% | 28.7%[59 µM]
Cc1cc(C)nc(SCc2ccc(C(=O)N/N=C/c3ccco3)cc2)n1 | 4.9% | -28.4% | -14.4% | ? | 13.5% | 39.8µM*
COc1ccc(C(=O)/C=C/C(=O)N(Cc2ccccc2)C(C(=O)NC2CCCCC2)c2ccncc2)c(O)c1 (stereo not given) | -7.4% | -29.9% | -5.4% | ? | 14.6% | 4.1%[59 µM]
CC(=O)Nc1ccc(S(=O)(=O)Nc2nnc(C(C)C)s2)cc1 | -12.2% | -33.3% | ? | ? | -2.4% | 25.1µM*
OC(COc1ccc(Br)cc1)CN1CCC(Cc2ccccc2)CC1 (stereo not given) | 12.7% | -8.3% | -1.0% | -24.4% | 36.9% | 79.4µM*
O=C(Nc1ccc(Cl)cn1)C1CCCN1S(=O)(=O)c1ccccc1 (stereo not given) | -3.5% | 11.0%[11.4 µM] | -15.3% | 3.2% | 29.3% | -41.3%
CC(=O)N1CCCc2cc(S(=O)(=O)N3CCCC(C(=O)Nc4ccccc4C)C3)ccc21 (stereo not given) | 6.2% | 0.7% | -0.6% | -11.3%[57.1 µM] | 27.4% | -7.9%
C1=C(CCNCC2CCCCC2)CCCC1 | -7.4% | -9.0% | 0.4% | -0.2% | 36.9% | -24.0%[59 µM]
Cc1cc(NC(=O)c2c(-c3ccccc3Cl)noc2C)no1 | -0.7% | -0.7% | -0.5% | 15.3% | 20.7% | -5.4%
CC(C)c1ccc[n+](-c2nc([O-])sc2C=O)c1 | -2.6% | 0.4% | -7.0% | 2.3% | 9.2% | 21.8%[12.7 µM]
COC(=O)c1ccc(NS(=O)(=O)c2ccccc2)o1 | 1.5% | -27.0% | -10.1% | -31.2% | 7.9% | 39.8µM*
SMILES | VDR inhibitor | JMJD2A Tudor inh | PLK1 PBD block | BAZ2B inh | HP1b binding inh | G9a inh
CC(=O)N1CCc2cc(S(=O)(=O)NCCC(=O)Nc3cccc(C)c3)ccc21 | -1.4% | -8.8% | -1.7% | 2.4% | 8.9% | 2.7%[12.7 µM]
Cc1ccccc1NC(=O)CSc1nnc(-c2ccco2)n1N | ? | -18.7% | 18.9µM* | 12.7% | ? | 7.94µM*
COc1ccc(NC(=O)Cn2cnc3ccc(S(=O)(=O)N4CCC(C)CC4)cc3c2=O)cc1OC | -4.8% | -11.9% | nt | -36.6% | 20.9% | -15.6%[59 µM]
CCN1C(=O)/C(=C\N2CCN(C)CC2)SC1=S | 1.8% | -18.6% | -2.5% | -32.3% | 23.8% | -27.5%
C=CCN=Cc1sc2ccc(OCC)cc2c1O | nt | nt | nt | -10.7% | nt | 44.7µM*
O=C1CCC/C(=N/Nc2ccc(Cl)cc2)C1 | ? | 44.7µM* | 29.9µM* | 44.7µM* | ? | 4.47µM*
C[C@H](CO)N1C[C@H](C)[C@@H](CN(C)C(=O)c2ccc3c(c2)OCO3)Oc2cc(/C=C/c3ccccc3)ccc2S1(=O)=O | nt | nt | 3.5% | nt | nt | nt
Oc1ccc(/C=N/n2c(COc3ccccc3)n[nH]c2=S)cc1O | -18.3% | 3.16µM* | 21.2µM* | ? | ? | 10µM*
O=C(NNc1nc(-c2ccccc2)cs1)c1ccc(F)cc1 | 6.1% | -19.0% | -2.9% | -28.6% | 17.7% | 20µM*
O=S(=O)(c1ccc(Br)cc1)N1CCN(Cc2ccco2)CC1 | -4.2% | -28.7% | -9.0% | 5.1% | -13.8% | nt
CN(C)c1ccc(/C=C2\C(=N)N3N=C(CC(=O)N4CCCC4)SC3=NC2=O)cc1Br | 7.0% | -13.7% | -8.4% | -4.8% | 49.2% | -0.3%
c1csc(CSc2nc3ccccc3s2)c1 | 14.3% | 160.2% | ? | 400.1% | 180.2% | 313.0%
Nc1ccc(N2CCOCC2)c(S(=O)(=O)Nc2cc(Cl)ccc2Cl)c1 | -12.6% | ? | -14.4% | -34.8% | 1.8% | 35.5µM*
Cc1ccc(F)cc1N=Cc1c(O)c2ccccc2oc1=O | -1.4% | -12.5% | -2.4% | -11.7% | 24.8% | 79.4µM*
COc1ccc2[nH]c(S(=O)Cc3ncc(C)c(OC)c3C)nc2n1 (stereo not given) | 44.7µM* | nt | nt | nt | nt | ?
O=C(C=Cc1ccccc1)Nc1ccccc1 | 0.0% | -11.0% | -1.6% | nt | 13.5% | nt
